High-throughput results as filed in PubChem.
Rows were chosen to be rich in hits. Some 18% of all compounds tested hit in one or more screens of this group.
TDP1 cell noCPT – qHTS for Inhibitors of human tyrosyl-DNA phosphodiesterase 1 (TDP1): qHTS in cells in absence of CPT; DT40 Tdp1-/- hTDP1 cells, no CPT, ATP luminescence, 48 h; Potency, µM (highest dose often 46.2 µM), actives largely listed as inhibitors; 420,000 compounds, 15% hits; AID 686978, 2013; further: nearly all actives have a fitted effect of over 55% in size
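Cells were dispensed at 400 per well, compounds added by pin tool, plates incubated ≥48 hr at 37 °C, then CellTiter-Glo added for 30 min at room temperature before luminescence reading. Line: DT40 Tdp1-/- complemented with hTDP1; camptothecin omitted.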
TDP1 cell CPT – growth inhibition of DT40 Tdp1-/-;hTDP1 cells with camptothecin (screen for TDP1 inhibitors) | chicken DT40 Tdp1-/-;hTDP1 cells + 20 nM CPT, ATP luminescence, 48 h | Potency, µM (titrated, usually from 46.2 µM), actives largely listed as inhibitors | 420,000 compounds, 12% hits; further: nearly all actives have a fitted effect of over 55% in size
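Chicken DT40 Tdp1-/- cells complemented with human TDP1, 400 cells/well, exposed to compounds plus 20 nM camptothecin for at least 48 h at 37 C; viability read as ATP content by CellTiter-Glo luminescence.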
RORg inh – inhibitors of mouse ROR gamma transcriptional activity. P51450. Drosophila S2 Gal4-RORgamma UAS-luciferase reporter, 20 h. Potency, µM (highest dose often 53.6 µM), actives largely listed as inhibitors. 310,000 compounds, 5.4% hits. AID 2551; further: nearly all actives have a fitted effect of over 60% in size
Target sequence (P51450 whole entry, looked up, the tested form may be a part): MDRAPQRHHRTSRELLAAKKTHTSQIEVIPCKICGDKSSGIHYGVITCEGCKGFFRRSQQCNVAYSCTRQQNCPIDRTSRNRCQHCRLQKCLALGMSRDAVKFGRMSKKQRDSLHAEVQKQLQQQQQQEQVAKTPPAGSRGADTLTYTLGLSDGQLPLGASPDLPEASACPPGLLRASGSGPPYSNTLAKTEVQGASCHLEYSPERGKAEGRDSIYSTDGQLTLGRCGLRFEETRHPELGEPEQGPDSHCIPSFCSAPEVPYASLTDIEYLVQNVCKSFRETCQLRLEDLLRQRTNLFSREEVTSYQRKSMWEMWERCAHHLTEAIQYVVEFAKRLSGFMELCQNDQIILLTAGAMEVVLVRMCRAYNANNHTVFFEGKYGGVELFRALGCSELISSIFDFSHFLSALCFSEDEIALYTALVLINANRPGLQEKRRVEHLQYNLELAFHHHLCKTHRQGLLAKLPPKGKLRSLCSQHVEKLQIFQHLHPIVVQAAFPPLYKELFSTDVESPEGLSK
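Read-out: Photinus luciferase luminescence; inhibitors lower reporter signal. Insect Schneider cells with Gal4-ROR gamma fusion under metallothionein promoter, UAS reporter; 700 uM final copper sulfate induction, 20 hr, ambient temperature.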
IL-1B inflam inh – inhibitors of inflammasome signaling (IL-1 beta secretion) | AID 743279 | THP-1 LPS/ATP IL-1B secretion, AlphaLISA, 16 h; active compounds read low | 360,000 compounds, 4.7% hits | activity change, % at 57.5 µM; in the data active means activity change below about -50%; inconclusive means mostly about -30% to -49%
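Secreted IL-1B measured by AlphaLISA bead assay after 16 h compound exposure of THP-1 cells; compounds (final up to 57.5 uM) added 1 h before LPS (250 ng/mL) and ATP (1.25 mM) stimulation; lower signal means less secretion.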
LDHA inh – blocks human lactate dehydrogenase A; activity change, % (values are at about 110 or 230 µM); purified LDHA, NADH/diaphorase-resazurin fluorescence; active compounds read low; P00338; 480,000 compounds, 0.15% hits; AID 1347041; in the data active means activity change below about -30%; inconclusive means mostly about -25% to -30%
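Resorufin fluorescence (ex540/em590), read at 0 and 20 min after diaphorase/resazurin addition, reports the NADH left after a 5 min room-temperature reaction of 2 nM human LDH5 with 0.06 mM NADH and 0.2 mM pyruvate.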
VP16 counter – counter-screen for ROR gamma inhibitors: Gal4-VP16 reporter | 310,000 compounds, 3.5% hits | Potency, µM (highest dose often 53.6 µM), hits mostly inhibitors | AID 2546 | Drosophila S2 Gal4-VP16 UAS-luciferase, luminescence, 20 h;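 further: Gal4-VP16 expression switched on by copper sulfate through the metallothionein promoter; nearly all actives have a fitted effect of over 50% in size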
A number is an active result; - = inactive; ? = inconclusive; . = no result shown; [ ] = remark or other dose. Unless noted, the call rests on the fitted dose curve; in most records, active means well fitted curve in the direction sought with a large enough effect; inconclusive means small, poorly fitted or top-dose-only effect, or another doubt; inactive means no such curve, though single readings can be large; an effect the other way counts as inactive or inconclusive.

SMILES | TDP1 cell noCPT | TDP1 cell CPT | RORg inh | IL-1B inflam inh | LDHA inh | VP16 counter
Cc1cc(C)n(-c2ccc(C(=O)N3CCN(S(=O)(=O)c4ccc(C(C)C)cc4)CC3)cc2)n1 | 14.6µM | ? | . | ? | - | .
CCN1CCN(c2nnc(-c3ccccc3)c3ccccc23)CC1 | - | - | - | - | - | -
Cc1ccc(Cn2cnc3c(cnn3C(C)(C)C)c2=O)cc1 | 13µM | 26µM | - | - | - | ?
CCOc1cc(CNn2cn[nH]c2=S)cc(Cl)c1OCc1ccccc1F | 15µM | ? | 7.9µM | - | - | 6.3µM
O=c1oc(=S)oc2c1[C@H](c1ccc(Cl)cc1)O[C@H](C1CC1)C2 | - | - | . | - | - | .
CC(C)=CCC/C(C)=C/C=N/NC(=O)c1ccccc1[N+](=O)[O-] | ? | - | 6.31µM | ? | - | 11.2µM
S=C(Nc1ccccc1)Nc1nc2ccccc2n1CCOc1ccc(Cl)cc1 | 16µM | 21µM | 2.2µM | -88 | - | 1.8µM
C[N+]1(CCCCCCCCCCCCCO)CCCC1 | . | . | . | . | - | .
CCCc1nc2c(s1)CCc1onc(-c3cccc([N+](=O)[O-])c3)c1-2 | - | - | . | - | - | .
CN1CCN(c2oc(-c3ccccc3)nc2S(=O)(=O)c2ccccc2)CC1 | - | - | . | - | - | .
Cc1cc(Nc2cccc(C(F)(F)F)c2)nc2ccc(NC(=O)c3cncc(Br)c3)cc12 | 5.2µM | 5.8µM | . | . | - | .
Cc1ccc(NC(=O)c2oc3ccc(S(=O)(=O)N4CCOCC4)cc3c2C)cc1C | - | ? | - | - | - | -
CC(=O)c1cccc(NC(=O)Nc2ccc(Cl)cc2C(F)(F)F)c1 | . | . | . | . | - | .
S=C(Nc1ccccc1Cl)NC1CCCCCC1 | ? | ? | 3.5µM | - | - | 10µM
COc1ccc(CSCC(=O)N/N=C/c2ccccc2O)cc1 | 2.59µM | 2.91µM | 0.708µM | - | - | 3.16µM
COC(=O)CSc1nc2ccc(C)cc2[nH]1 | - | - | - | - | - | -
CCN1CCCC1CNCc1cccs1 (stereo not drawn) | . | . | . | . | - | .
CCOC(=O)c1nc2ccccc2nc1NCc1cccc(OC)c1 | . | . | . | . | - | .
CCO[C@@H]1OC(C(=O)NCc2nc3ccccc3[nH]2)=C[C@H](C(C)(C)C)[C@H]1CCCO | 1.2µM | 1.3µM | . | - | - | .
COc1ccc(C2Nc3ccc(NC(C)=O)cc3C(=O)N2Cc2ccccc2)cc1COc1ccc(NC(C)=O)cc1 (stereo not drawn) | 18µM | ? | . | . | - | .
CC(=O)Nc1ccc(CNC2CCC(C)CC2)cc1 (stereo not drawn) | . | . | . | . | - | .
Cc1ccc(C(CC(=O)O)NC(=O)c2ccccc2C(F)(F)F)cc1 (stereo not drawn) | . | . | . | . | - | .
O=[N+]([O-])c1ccccc1N/N=C\c1ccccc1Cl | - | - | - | - | - | -
CCc1ccccc1NC(=O)Cn1c(=O)n(Cc2ccc3c(c2)OCO3)c(=O)c2ccc(C(=O)NC3CCCCC3)cc21 | ? | 1.84µM | . | . | - | .
Cc1ccc(S(=O)(=O)Nc2ccc3c(c2)CCCN3C(=O)c2cccs2)cc1C | 16µM | 21µM | . | . | - | .
SMILES | TDP1 cell noCPT | TDP1 cell CPT | RORg inh | IL-1B inflam inh | LDHA inh | VP16 counter
CCOc1ccccc1NC(=O)c1c(NCc2sccc2C)sc2c1CCC(C)C2 (stereo not drawn) | 6.5µM | 6.5µM | . | . | - | .
O=C(Nc1cccc(C(F)(F)F)c1)C1C(c2ccccc2)=C1c1ccccc1 | . | . | . | . | - | .
CCCCN1C[C@H](Cc2ccccc2)[C@@H](CC(=O)Nc2ccccc2)C1=O | ? | 16.4µM | - | - | - | -
O=C(CCS(=O)(=O)c1ccc(Cl)cc1)Nc1ccc(N2CCOCC2)cc1 | 15µM | 21µM | - | - | - | -
CCCNC(=O)c1ccc(NC(=O)Nc2ccccc2)cc1 | . | . | . | . | - | .
O=C(c1cc(C(=O)NCCc2ccccc2)c(=O)n(CCc2ccccc2)c1)c1cc(Cl)ccc1O | 14.6µM | ? | ? | - | - | 14.1µM
CCc1nc(SCc2coc(-c3cccc(F)c3)n2)n[nH]1 | . | . | . | . | - | .
COc1ccc(C(=O)O)cc1NC(=S)NC(=O)/C=C/c1ccc(C(C)C)cc1 | - | - | - | -66 | - | -
CC(c1cccc([N+](=O)[O-])c1)N(C)C(=O)c1ccc2c(c1)NC(=O)CS2 (stereo not drawn) | . | . | . | . | - | .
Cc1nn(CC(=O)Nc2ccc3c(c2)nc(CCN2CCOCC2)n3C)c(=O)c2ccccc12 | . | . | . | . | - | .
CCn1nc(C(=O)OC2CCCCC2)c2ccccc2c1=O | . | . | . | . | - | .
CCC(=O)N1c2ccccc2CC1C(=O)NCCCN1CCN(c2ccc(F)cc2)CC1 (stereo not drawn) | ? | ? | . | . | - | .
COc1cc(Cl)c(NC(=O)CCc2nc3cccnc3n2-c2ccccc2)c(OC)c1 | ? | ? | . | . | - | .
Cc1ccc2occ(/C=N/NC(N)=S)c(=O)c2c1 | 26µM | ? | - | - | - | -
Cc1cccc(OCCCn2c(CCNC(=O)C3CCCCC3)nc3ccccc32)c1 | 12µM | 13µM | . | . | - | .
COc1cc(S(=O)(=O)NCCc2c(C)[nH]c3ccccc23)c(C)cc1C | 18.4µM | 18.4µM | . | . | - | .
N/C(=N\OC(=O)COc1ccc2ccccc2c1)c1ccccn1 | - | - | ? | -58 | - | -
Cc1cccc(-n2cnc(C(=O)NNC(=S)Nc3ccc(Cl)cc3)c2)n1 | 11.6µM | 7.31µM | ? | - | - | -
COc1ccc(C(=O)NCC2(c3ccccc3)CCOCC2)cc1[N+](=O)[O-] | 29.1µM | ? | - | - | - | -
CC1=C(C#N)C(O)(C(F)(F)F)C(=O)N1 (stereo not drawn) | . | . | . | . | - | .
Cc1ccc(OCc2nc(C#N)c(NCc3ccccc3Cl)o2)cc1 | . | . | . | . | - | .
Cc1nc(SCC(=O)Nc2sccc2C(N)=O)c2c(C)c(C)sc2n1 | ? | 20.6µM | . | - | - | .
O=C(CCN1C(=O)S/C(=C\c2cccs2)C1=O)NC1=NCCS1 | - | - | ? | - | - | 17.8µM
CC1=C(C(=O)OCC(C)C)C(c2cc3c(cc2Br)OCO3)NC(=O)N1C (stereo not drawn) | ? | 18µM | -[0.365 µM] | - | - | .
CN(CCCCCCCCCCN(C)C(=O)Oc1cccc([N+](C)(C)C)c1)C(=O)Oc1cccc([N+](C)(C)C)c1 | 0.82µM | 2.3µM | . | - | - | .
COc1ccc(C(C)(NC(C)=O)c2nc(-c3cnc4ccccc4c3)cs2)cc1 (stereo not drawn) | ? | ? | . | - | - | .
O=C(NCC1(c2ccccc2)CCCC1)c1ccc(Br)cc1 | ? | ? | - | - | - | -
Cc1ccc(NC(=O)Nc2ccno2)cc1 | 16µM | ? | - | - | - | -
S=C(NCCCCCCNC(=S)Nc1cccc(Cl)c1)Nc1cccc(Cl)c1 | . | . | . | . | - | .
COc1ccc(-n2c(-c3ccc(C)cc3)cc3c2CC(C)(C)CC3=O)c(OC)c1 | ? | 14.6µM | . | . | - | .
